Sfp inh – qHTS Assay for Inhibitors of Bacillus subtilis Sfp phosphopantetheinyl transferase (PPTase) | Biochemical Sfp PPTase activity, qHTS | Potency, µM, for inactives: largest response in the series, negative = inhibition, usual class: inhibitors | 310,000 compounds, 3.5% hits | AID 1490, 2009;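 also: the enzyme is Sfp with the accession as filed and its product quenches rhodamine fluorescence; 0% = enzyme reaction without inhibitor and -100% = no enzyme wells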
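Fluorescence-quenching assay: 15 nM Sfp-PPTase preincubated 15 min at room temperature with compound, then 5 uM rhodamine-CoA and 12.5 uM BHQ-2-labelled YbbR peptide added. Fluorescence (ex 525/em 598 nm) read at start and after 30 min; difference gives rate.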
Tau ThT inhib – qHTS for Inhibitors of Tau Fibril Formation, Thioflavin T Binding | recombinant tau K18 P301L, heparin-induced fibrillization, ThT fluorescence | Potency, µM (doses to about 57.4 µM), for the others: top-dose activity, negative = inhibition, hits mostly inhibitors | 270,000 compounds, 2.1% hits; also: nearly all actives have a fitted effect of over 55% in size
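ThT emission at 510 nm, taken 1 hr after adding 30 uM dye, quantifies aggregates formed when 20 uM heparin acts on human tau K18 P301L for 6 hr at 37 C.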
Tau fluor counter – Counterscreen qHTS for Inhibitors of Tau Fibril Formation, Fluorescence Polarization | tau K18 P301L Alexa594 fluorescence, heparin fibrillization | 280,000 compounds, 0.93% hits | Potency, µM (highest dose often 57.7 µM), for inactives: at the top dose activity change, negative = decrease; also: nearly all actives have a fitted effect of over 55% in size
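Human K18 P301L tau (15 uM unlabeled plus 0.24 uM Alexa 594-labeled, final) in 100 mM sodium acetate pH 7 was mixed with compound and 20 uM heparin and incubated 6 hr at 37 C.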
VDR inhibitor – Inhibitors of the vitamin D receptor (VDR): qHTS. 400,000 compounds, 0.93% hits. VDR-SRC2-3 peptide fluorescence polarization, 2 h. Vitamin D3 receptor (Homo sapiens), P11473. Potency, µM, inactives show max response, negative = inhibition, actives largely listed as inhibitors. AID 504847, 2011
Target sequence (P11473 whole entry, looked up): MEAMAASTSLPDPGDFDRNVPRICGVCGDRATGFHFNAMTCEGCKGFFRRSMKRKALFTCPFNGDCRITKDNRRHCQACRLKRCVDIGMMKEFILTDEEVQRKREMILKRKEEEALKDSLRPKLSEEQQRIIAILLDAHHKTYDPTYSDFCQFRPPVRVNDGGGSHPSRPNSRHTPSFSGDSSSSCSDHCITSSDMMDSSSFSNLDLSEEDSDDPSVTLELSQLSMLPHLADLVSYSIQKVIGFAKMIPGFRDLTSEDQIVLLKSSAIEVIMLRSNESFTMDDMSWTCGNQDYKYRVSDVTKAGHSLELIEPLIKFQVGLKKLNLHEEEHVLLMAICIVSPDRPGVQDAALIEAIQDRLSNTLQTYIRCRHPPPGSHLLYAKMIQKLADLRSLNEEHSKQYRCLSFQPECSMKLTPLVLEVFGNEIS
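Fluorescence polarization assay measuring small-molecule disruption of VDR binding to the coregulator peptide SRC2-3. Compounds were pin-transferred (23 nl) into the reagent mix and incubated 2 h at room temperature before reading.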
Tau FP inhib – qHTS for Inhibitors of Tau Fibril Formation, Fluorescence Polarization; Microtubule-associated protein tau (Homo sapiens), P10636; 280,000 compounds, 0.39% hits; K18 P301L tau heparin fibrillization, Alexa594 FP, 6 h; Potency, µM (highest dose often 57.7 µM), without a hit: top-dose activity, negative = inhibition, most hits filed as inhibitors; also: nearly all actives have a fitted effect of over 55% in size
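Heparin (20 uM) drove fibril formation of recombinant tau K18 P301L, 15 uM unlabeled with 0.24 uM Alexa 594 label, for 6 hr at 37 C in 100 mM sodium acetate pH 7. Fluorescence polarization (555/632 nm) read 1 hr after 30 uM ThT.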
PLK1 PBD block – qHTS for Inhibitors of PLK1-PDB (polo-like kinase 1 - polo-box domain): Primary Screen; Serine/threonine-protein kinase PLK1 (Homo sapiens), P53350; Plk1 PBD binding of FITC phosphopeptide, fluorescence polarization; Potency, µM, without a hit: max response, negative = inhibition, hits mostly inhibitors; 360,000 compounds, 2.8% hits; AID 720504, 2013; also: series mostly up to about 57 µM; nearly all actives have a fitted effect of over 65% in size
An asterisk follows results filed as active; ? = inconclusive; . = no result given; [ ] = remark or other dose. An excerpt weighted towards active compounds, which were near 6% of everything screened. Calls follow the shape of the dose curve; as a rule, active = well fitted curve in the direction sought with a large enough effect; inconclusive = small, poorly fitted or top-dose-only effect, or another doubt; inactive = no such curve, though single readings can be large; an effect the other way counts as inactive or inconclusive. Unless noted, % is scaled to controls: 0 for no effect and ±100 for the full control effect; potency is read from the fitted curve at half-maximal effect.

SMILES | Sfp inh | Tau ThT inhib | Tau fluor counter | VDR inhibitor | Tau FP inhib | PLK1 PBD block
Cc1ccccc1NC(=O)Cn1nc(-c2ccccc2)nc(Cc2ccccc2)c1=O | . | -8% | -17% | 3% | -1% | .
CCOC(=O)c1cc(-c2ccc(C)cc2)n(CCCC(=O)Nc2cc(C)ccc2C)c1 | . | -10% | -9% | -2% | -4% | .
Cc1ccc(S(=O)(=O)c2cn(Cc3ccccc3F)c3cc4c(cc3c2=O)OCO4)cc1 | . | -4% | -13% | 1% | -2% | .
COC(=O)c1ccccc1NC(=O)CSc1nc2ccsc2c(=O)n1CCCCC(=O)O | . | . | . | . | . | -13%
CCOC(=O)c1ccc(NC(=O)CCc2nc(-c3ccc(Cl)cc3)no2)cc1 | 89µM* | ? | -30% | 0% | ? | 1%
O=C(O)/C=C/c1ccc(S(=O)(=O)NCc2cccnc2)cc1 | 15% | -4% | -6% | ? | -6% | 24µM*
Cc1ccc(S(=O)(=O)Cc2nc(-c3ccc(C(=O)NCc4ccccc4F)cc3)oc2C)cc1 | . | 16% | -2% | 8% | -10% | .
COc1cccc(NS(=O)(=O)c2cc(C)ccc2OC)c1 | 6% | -10% | -11% | ? | 2% | 8.4µM*
NNc1nc(Nc2ccc([N+](=O)[O-])cc2)nc(N2CCCCCC2)n1 | 12% | . | . | -9% | . | -6%
COc1ccc(Cc2n[nH]c(=S)o2)cc1 | -12% | -5% | 7%[2.34 µM] | -6% | 7% | -21%
Cc1nn2c(=S)[nH]nc2[nH]c1=O | 13µM* | -12% | -8% | 0% | -8% | ?
O=C(NCc1ccccc1Cl)C1CCN(S(=O)(=O)Cc2ccccc2)CC1 | . | 3% | -11% | 18% | -9% | .
COc1ccc(/C=N/Nc2nncc3ccccc23)cc1 | 50µM* | ? | -29% | 3% | 5% | -28%
O=C(CSc1nc2c([nH]c3ccccc32)c(=O)n1-c1ccccc1)N1CCc2ccccc21 | . | 4% | 1% | 4% | -7% | .
COc1cccc(NC(=S)N(CCN(C)C)C(C)c2ccco2)c1 (stereo not given) | -5% | -3% | -6% | 1% | -4% | -5%
O=C(O)Cc1sc(Nc2ccccc2)nc1-c1ccccc1 | . | ? | -21% | -5% | 11% | .
O=C(CN(C(=O)CCC(=O)Nc1ccccn1)c1ccc(F)cc1)NCCc1ccccc1 | 16% | . | . | 12% | . | -4%
COc1ccc(S(=O)(=O)N2CCCOC2CNC(=O)C(=O)NCc2ccccc2C)cc1 (stereo not given) | . | . | . | . | . | -8%
Cc1ccc(C(=O)N/N=C/c2cccc(OC(=O)/C=C/c3ccco3)c2)cn1 | 32µM* | ? | ? | -12% | -1% | 27µM*
CC(=O)N1C[C@H]2CON(C)[C@H]2C[C@H]1c1cccc(-c2ccc(C#N)cc2)c1 | . | . | . | . | . | -7%
CCOC(=O)c1c(Nc2ccc(C)c(C)c2)nnc(-c2ccccc2)c1-c1ccccc1 | . | -12% | -6% | -11% | -4% | .
CN1CC=C2C(C#N)=C(N)C(C#N)(C#N)[C@H](c3cccs3)[C@H]2C1 | 7% | ? | -17% | ? | ? | 21µM*
Cc1cc(=O)[nH]c(N/N=C/c2sccc2C)n1 | 13µM* | 8% | 11% | 12% | 8% | -5%
Cc1cc(OCC(=O)N2CCc3ccccc3C2)c(C)cc1Br | -14% | . | . | -19% | . | 19µM*
Cc1ccc2cccc(OCC(=O)NCc3ccco3)c2n1 | 28µM* | 2% | 5% | 7% | 0% | -10%
O=c1c2ccc(F)cc2sn1-c1ccccc1 | . | . | . | . | . | 3.4µM*

Source: PubChem BioAssay (National Center for Advancing Translational Sciences (NCATS))
